Calls of active or inactive are those of the source. No rule for the calls is given here.
assay: inhibition of Brca1/Bard1 split-luciferase complementation, confirmation, counter-screen for Mdm2/MdmX interaction inhibitor project, luminescence, single concentration (AID 504668); details: Brca1/Bard1 bimolecular luciferase complementation counterscreen, at 8 µM, stronger effect = higher value

**Q.** For `CC[C@@]1(C(=O)OC)N[C@H](CN(C)C(=O)Nc2ccc(C(F)(F)F)cc2)[C@@H]2C(=O)N(Cc3ccccc3)C(=O)[C@@H]21`, which inhibition is on record?
**A.** 32.2% (active)

**Q.** With `O=C(/C=C/c1ccc2ccccc2n1)N1CCN(S(=O)(=O)c2ccc(F)cc2)CC1` as the molecule, how does the inhibition read?
**A.** 35.1% (active)

**Q.** For `NC(N)=N/N=C/c1ccc(OCc2ccccc2Cl)cc1`, which inhibition is on record?
**A.** 32.5% (active)

**Q.** With `COc1cc(Br)cc(/C=N/NC(=O)Cc2ccc(C(F)(F)F)cc2[N+](=O)[O-])c1O` as the molecule, how does the inhibition read?
**A.** 32.8% (active)

**Q.** Which inhibition does the source give for `CC(C)C(=O)N1CCN(c2ccc(NC(=O)c3ccc([N+](=O)[O-])o3)cc2)CC1` here?
**A.** 23.4% (active)

**Q.** For `CC(C)CCNC(=O)C(c1ccncc1)N(Cc1cccs1)C(=O)Cn1nnc(-c2ccc(F)cc2)n1` (stereo not given), which inhibition is on record?
**A.** 26.3% (active)

**Q.** Which inhibition does the source give for `COc1cccc(/C=C2\SC(=S)N(CCC(=O)NCCc3ccc(O)cc3)C2=O)c1` here?
**A.** 35.4% (active)

**Q.** For `CCN1CCN(CCCNC(=O)c2ccc(/C=C3/Sc4ccccc4N(Cc4ccccc4F)C3=O)cc2)CC1`, which inhibition is on record?
**A.** 24.1% (active)

**Q.** For `Cc1cc(C)n(-c2ccc3cccc(NS(C)(=O)=O)c3n2)n1`, which inhibition is on record?
**A.** 32.1% (active)

**Q.** With `ClC(Cl)(Cl)c1nc2ccccc2n2nncc12` as the molecule, how does the inhibition read?
**A.** 31.8% (active)

**Q.** With `COc1cccc(-c2nnc(NC(=O)c3ccc(S(=O)(=O)N(CC(C)C)CC(C)C)cc3)o2)c1` as the molecule, how does the inhibition read?
**A.** 24.3% (active)

**Q.** With `N#C/C(=N/Nc1ccc(OC(F)(F)F)cc1)C(N)=S` as the molecule, how does the inhibition read?
**A.** 35% (active)

**Q.** For `CC(NC(=O)/C(C#N)=C/c1ccc(Cl)c([N+](=O)[O-])c1)c1ccccc1` (stereo not given), which inhibition is on record?
**A.** 29% (active)

**Q.** With `CC(=O)/C(C#N)=C1\NC(=O)C(Cc2ccccc2Cl)S1` (stereo not given) as the molecule, how does the inhibition read?
**A.** 30.1% (active)

**Q.** For `Cc1ccc(O)c(CNCCNCc2cc(C)ccc2O)c1`, which inhibition is on record?
**A.** 32.6% (active)

**Q.** With `CCCCCCCCCCC[N+](C)(C)CC/C=C1/c2ccccc2Sc2ccc(Cl)cc21` as the molecule, how does the inhibition read?
**A.** 28.6% (active)

**Q.** With `CCCCC(=O)NC(c1cccs1)c1cc(Cl)c2cccnc2c1O` (stereo not given) as the molecule, how does the inhibition read?
**A.** 28.5% (active)

**Q.** With `C=CCN=C1NN=C(c2cc(C)n(CCOC)c2C)CS1` as the molecule, how does the inhibition read?
**A.** 31% (active)

**Q.** For `CC(C)(C)c1cc(Cl)c(O)c(NC(=S)NC(=O)c2cccnc2)c1`, which inhibition is on record?
**A.** 35.2% (active)

**Q.** For `CCN1/C(=C/C=C/c2oc3ccc4ccccc4c3[n+]2CC)Oc2ccc3ccccc3c21`, which inhibition is on record?
**A.** 28.6% (active)

**Q.** With `C=C1CCC2[C@](C)(CO)[C@H](O)CC[C@@]2(C)[C@@H]1C/C=C1\C(=O)OC[C@H]1O` (stereo not given in full) as the molecule, how does the inhibition read?
**A.** 27.2% (active)

**Q.** With `N/C(=N\NC(=O)c1sccc1OCc1ccc(Cl)cc1Cl)c1ccccn1` as the molecule, how does the inhibition read?
**A.** 35.1% (active)

**Q.** For `COc1ccc(C(=O)C/C(=C\C(=O)c2ccc(C)cc2)c2ccccc2)cc1`, which inhibition is on record?
**A.** 24.3% (active)

**Q.** For `CCCC(=O)NC(c1cccs1)c1cc(Cl)c2cccnc2c1O` (stereo not given), which inhibition is on record?
**A.** 24.8% (active)

**Q.** Which inhibition does the source give for `Cc1ccccc1OCC(O)Cn1c(=N)n(Cc2ccccc2)c2ccccc21` (stereo not given) here?
**A.** 28.9% (active)

**Q.** Which inhibition does the source give for `COc1cccc(/C=N/Nc2ncnc(Cl)c2N)c1O` here?
**A.** 30.7% (active)

**Q.** Which inhibition does the source give for `CC(C)[C@@H]1CC[C@@H](C)C[C@H]1OC(=O)C[n+]1cc(-c2ccc(Cl)cc2)n2c1CCCCC2` here?
**A.** 28.7% (active)

**Q.** For `O=C(CCl)NCc1c(Cl)cccc1-n1cccc1`, which inhibition is on record?
**A.** 35.6% (active)

**Q.** With `Cn1nnnc1Sc1ncnc2scc(-c3ccccc3Br)c12` as the molecule, how does the inhibition read?
**A.** 25% (active)

**Q.** Which inhibition does the source give for `Oc1ccc(CNc2ccc(F)cc2)c2cccnc12` here?
**A.** 36% (active)

**Q.** Which inhibition does the source give for `CCOC(=O)/C(=C\c1cccc(O)c1)c1nc2sc(C)c(C)c2c(=O)[nH]1` here?
**A.** 27% (active)

**Q.** With `Cc1ccc(-n2nc(C)c(NC(=O)CCl)c2C)cc1C` as the molecule, how does the inhibition read?
**A.** 34% (active)

**Q.** Which inhibition does the source give for `COc1ccc(C(=O)O/N=C(\N)Cc2ccc(Cl)c(Cl)c2)cc1OC` here?
**A.** 26.9% (active)

**Q.** With `COc1ccc(O)c(/C=N/NC(=O)c2ccc(OCc3cccc(Br)c3)cc2)c1` as the molecule, how does the inhibition read?
**A.** 32.8% (active)

**Q.** Which inhibition does the source give for `Cc1cccc([C@@H]2[C@@H]3C(=O)N(Cc4ccccc4)C(=O)[C@@H]3[C@]3(C)C(=O)N(c4ccc(C(F)(F)F)cc4)C(=O)N23)c1` here?
**A.** 33.2% (active)

**Q.** With `CCCOc1ccc(/C=N/Nc2cc(N3CCOCC3)ncn2)c(O)c1` as the molecule, how does the inhibition read?
**A.** 23.7% (active)

**Q.** With `CCCCC(=O)NC(c1ccco1)c1cc(Cl)c2cccnc2c1O` (stereo not given) as the molecule, how does the inhibition read?
**A.** 28.6% (active)

**Q.** With `Oc1ccc(CN2CCc3ccccc3C2)c2cccnc12` as the molecule, how does the inhibition read?
**A.** 24.4% (active)

**Q.** With `CCCN(CCC)c1nc(-c2ccccn2)nc2ccccc12` as the molecule, how does the inhibition read?
**A.** 24.6% (active)

**Q.** With `CN(Cc1cnc2nc(N)nc(N)c2n1)c1ccc(C(=O)N[C@@H](CCC(=O)O)C(=O)O)cc1` as the molecule, how does the inhibition read?
**A.** 29.8% (active)

— PubChem BioAssay
